Source: PubChem
The list is not random: actives were taken first. Their share in the collection is about 2.2%.
KLF5 inhibitor: KLF5 expression inhibitors, primary screen, DLD-1 cells, luminescence | DLD-1 KLF5 promoter-luciferase reporter | inhibition, % at 5 µM | 290,000 tested, 0.23% active | AID 1700, 2009;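 active = inhibition above a per-plate limit of that plate's mean compound inhibition plus 3 SD, cut at about 60% in these data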;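 also: higher means less KLF5 promoter-driven luciferase light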
BaF3 parental: parental Ba/F3 cell viability inhibition, counter-screen for JAK2V617F inhibitor project, murine pro-B, CellTiter-Glo luminescence. CellTiter-Glo ATP luminescence. inhibition, % at 5.6 µM. 220,000 tested, 1.1% active. AID 1486, 2009;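 active = inhibition above a per-campaign cutoff, the mean inhibition of all tested compounds plus 3 SD, cut at about 27% in these data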
IEC-6 cytotox: cytotoxicity in IEC-6 intestinal epithelial cells, primary screen, cytotoxicity control for KLF5 inhibitor project, cell-based, luminescence; IEC-6 cytotoxicity, luminescence viability; 290,000 tested, 0.78% active; inhibition, % at 5 µM; AID 1825, 2009; in the data active = inhibition above about 22%
aSyn UTR inh: MLPCN primary screen, SNCA 5' untranslated region; alpha-synuclein 5'UTR reporter, inhibitor activity; inhibition, % (tested at 7.5 µM); 300,000 tested, 0.82% active; AID 1813, 2009; in the data active = inhibition above about 60%;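 also: H4 neuroglioblastoma cells stably carrying SNCA 5'UTR luciferase fusion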
Ba/F3 V617F tox: reduced viability of JAK2V617F-dependent Ba/F3 cells, primary screen, JAK2V617F inhibitor project, cell-based, Ba/F3 EpoR-JAK2V617F, luminescence; ATP luminescence; inhibition, % at 5.6 µM; 220,000 tested, 1.1% active; AID 1446, 2008;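 active = inhibition above the campaign mean plus 3 SD over all tested compounds, cut at about 24% in these data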;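 also: cytokine-independent growth of Ba/F3 cells driven by EpoR plus mutant JAK2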
APP 5UTR inh: inhibitors of APP translation via 5'UTR reporter, primary screen, APP 5'UTR luciferase, SH-SY5Y cells; SH-SY5Y APP 5'UTR-luciferase reporter, luminescence; inhibition, % at 2 µM; 190,000 tested, 0.82% active; AID 1285, 2008;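 active = inhibition above a set limit, derived from the sample mean plus 3 SD, cut at about 45% in these data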
A number is an active result; – = inactive; · = no result given.

SMILES | KLF5 inhibitor | BaF3 parental | IEC-6 cytotox | aSyn UTR inh | Ba/F3 V617F tox | APP 5UTR inh
CCOc1ccc(-n2c(C)cc(/C=N/N(C)C)c2C)cc1 | – | 36.8 | – | – | – | –
Cc1ccc(/C=N/NC(=O)c2csc3c2CCCC3)cc1 | – | – | – | – | – | 90
CN(C(=O)COc1ccccc1C(=O)NCCOc1ccccc1)c1ccccc1 | – | 36.3 | – | – | – | –
Cc1ccc(-c2nc3cc(NC(=O)C(C)C)ccc3o2)cc1 | – | 28 | – | – | – | –
CC(C)c1cc(C(=O)Nc2cc(Cl)ccc2O)no1 | – | 37 | – | – | – | –
COC(=O)Nc1nc2ccc(-c3n[nH]c(=O)c4ccccc34)cc2[nH]1 | – | – | – | – | – | 55
N/C(=N\OC(=O)c1cc([N+](=O)[O-])ccc1Cl)c1cccnc1 | – | – | – | 88.1 | – | ·
CCOC(=O)c1ccccc1NC(=O)N[C@@H](C)C(=O)OC | – | – | – | – | – | –
CCCCN=C1NN=C(c2ccc3c(c2)OCCO3)CS1 | – | – | – | – | – | –
O=C(OC(C(=O)NCc1ccc2c(c1)OCO2)c1ccncc1)c1ccc(Cl)nc1 (configuration not stated) | – | 80.6 | – | – | – | –
Cc1cccc(NC(=O)C2CCN(S(=O)(=O)c3cccc4nonc34)CC2)c1 | – | · | – | – | · | ·
O=C(NNC1=Nc2ccccc2SC1)c1ccc(Cl)cc1 | – | – | – | 96.2 | – | ·
O=C(CCNC(=O)c1ccco1)Nc1ccc(Cl)c(C(F)(F)F)c1 | – | · | – | – | · | ·
CC1=CC(C)(C)N2C(=O)C3(N=C(N)NC(Nc4ccccc4)=N3)c3cc(C)cc1c32 (configuration not stated) | – | 42 | – | – | 44 | –
CCn1c(C)nc2cc(C(=O)N/N=C/c3ccc(OC)cc3)ccc21 | – | – | – | – | – | –
CS(=O)(=O)N1CCN(c2c(Cl)cccc2[N+](=O)[O-])CC1 | – | 51 | – | – | – | –
COc1ccc(-c2cc3nc(C)cc(N)n3n2)cc1 | – | – | 22.1 | – | – | –
Cn1cc(C(=O)Nc2ccc(F)c(F)c2)cn1 | – | – | – | – | – | 50
COc1cccc(CNC(=O)CCC2CCCN(C(=O)c3ccc(OC)c(F)c3)C2)c1 (configuration not stated) | – | – | – | – | – | –
c1c2c(cc3sc(N4CCOCC4)nc13)OCCO2 | – | – | – | 94 | – | –
CCN(CC)S(=O)(=O)c1ccc2c(c1)C(=NO)c1cc(S(=O)(=O)N(CC)CC)ccc1-2 | – | – | – | 115 | – | –
CS(=O)(=O)N1CC(C(=O)O)Oc2ccc(CC(=O)O)cc21 (configuration not stated) | – | – | – | – | – | –
CCCCn1c(N)c(N(CC(C)C)C(=O)c2cc(S(=O)(=O)N3CCCCC3)ccc2C)c(=O)[nH]c1=O | · | · | · | – | · | ·
N#Cc1ccc(N2CCc3ccccc3C2)c([N+](=O)[O-])c1 | – | – | – | 81.1 | – | –
Cc1ccoc1C(=O)Nc1ccc(CC(=O)O)cc1 | – | – | – | 84 | – | 79
SMILES | KLF5 inhibitor | BaF3 parental | IEC-6 cytotox | aSyn UTR inh | Ba/F3 V617F tox | APP 5UTR inh
OCCN(CCO)CC(O)COc1ccc(C23CC4CC(CC(C4)C2)C3)cc1 (configuration not stated) | – | – | – | 76.3 | – | 52.7
CC(=O)N(Cc1ccc(F)cc1)c1cccc(C)c1C | – | – | – | – | – | –
Cc1ccc(C)c(NC(=O)CSc2nnc(NC(=O)C3CC3)s2)c1 | – | · | – | – | · | ·
Cc1cc(C)c2nc(Cl)c(C3NC(=O)c4ccccc4N3)cc2c1 (configuration not stated) | – | – | – | – | – | –
Cc1ccc2nc(C)cc(C(=O)N/N=C/c3ccncc3)c2c1 | – | · | – | – | · | ·
CCN(Cc1ccccc1)c1ccc(/C=N/NC(=S)NC(C)C)cc1 | – | – | – | – | – | –
Cc1ccc(-c2nc(-c3ccccc3)no2)c(Cl)c1 | – | – | – | 95 | – | –
O=C(c1ccc2oc(CCc3ccccc3)nc2c1)N1CC[C@H](O)C1 | – | · | – | – | · | ·
Cc1ccc(-c2nn(-c3ccccc3)cc2C=C2C(=O)CC(C)(C)CC2=O)cc1 | – | – | – | – | – | –
Cc1c(C(=O)N/N=C/c2ccc(N(C)C)cc2)[nH]c2ccc(Cl)cc12 | – | – | – | 73 | – | 90
CC(=O)Nc1nc(C)c(-c2csc(Nc3cccc([N+](=O)[O-])c3)n2)s1 | – | – | – | 66.7 | – | –
Cn1cc([N+](=O)[O-])c(C(=O)Nc2ccc3nc(-c4ccccc4)[nH]c3c2)n1 | – | – | – | – | – | –
CCOc1ccccc1C1C(C#N)=C(N)N(N(C)C)C2=C1C(=O)CCC2 (configuration not stated) | – | · | – | – | · | ·
O=C(CSC(=S)N1CCOCC1)c1cc2ccccc2oc1=O | – | · | – | – | · | ·
Clc1ccc(CSc2nnc(-c3ccc4c(c3)OCO4)o2)cc1 | – | – | – | – | – | –
CCc1ccc(CCC(=O)Nc2ncc(Cc3ccccc3Cl)s2)o1 | – | – | – | – | – | 71.1
Cc1nn(Cc2ccccc2Cl)c2sc(C(=O)NC(C)(C)C)cc12 | – | – | – | – | – | –
N/C(=N\OC(=O)c1ccc([N+](=O)[O-])cc1)c1cccnc1 | – | – | – | – | – | –
Cn1c(NC(=O)c2ccc(F)cc2)nc2ccccc21 | – | · | – | – | · | ·
Fc1ccc(/C=N/n2cnn(Cc3ccccc3Cl)c2=S)cc1 | – | – | – | – | – | 62.4
COc1ccc(S(=O)(=O)N2CCC(Nc3ccccc3Cl)CC2)cc1 | – | · | – | – | · | ·
NNc1ccc2c(C(F)(F)F)cc(C(F)(F)F)nc2n1 | – | – | – | – | – | –
CC(=O)c1c(C)[nH]c(C(=O)Nc2ccc(C)cn2)c1C | – | – | – | 85 | – | –
COc1ccc(-c2cn3cc(C)ccc3n2)cc1F | – | – | – | 77 | – | –
NC(=O)c1ncn([C@@H]2O[C@H](CO)[C@@H](O)[C@H]2O)n1 | – | – | – | – | – | –
SMILES | KLF5 inhibitor | BaF3 parental | IEC-6 cytotox | aSyn UTR inh | Ba/F3 V617F tox | APP 5UTR inh
COc1ccccc1NC(=O)C(C)Sc1nc2ccccc2c(=O)n1CC1CCCO1 (configuration not stated) | · | · | · | – | · | ·
CSc1ccccc1OCc1cc(C(=O)N2CCN3CCCC3C2)no1 (configuration not stated) | – | · | – | – | · | ·
C(=N\Nc1ccc2nncn2n1)/c1ccccn1 | – | – | – | 67 | – | ·
CCN(CC)C(=O)C(=O)c1ccn(-c2c(C)csc2C(=O)OC)c1 | – | – | – | – | – | –
COc1ccccc1CNC(=O)CCNS(=O)(=O)c1cc(Br)cnc1N | – | · | – | – | · | ·
O=C(Nc1ccc(S(=O)(=O)N2CCOCC2)cc1)c1ccc(CN2CCc3ccccc3C2)cc1 | – | 50.5 | – | – | 63.4 | –
O=C(Nc1cccc(-c2nc3ccccc3o2)c1)c1ccc(N2C(=O)C3C4C=CC(C4)C3C2=O)cc1 (configuration not stated) | – | – | – | 88 | – | –
